About 2,000 (36%) of roughly 5,500 compounds were called active. Another 18% or so got no clear call; they are omitted. No stated cut-off is given here; in the data, active means normalized growth mostly below about 0.91 (no sharp cut-off); inconclusive means no clear call, values can overlap the other calls; inactive means mostly above about 0.92. The list shows a part of the results.
Test: chemical genetic growth profiling, strain panel (AID 1159580);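 further: tested at 20 µM; growth read once vehicle control cultures reached saturation at 30 °C; 1 = growth at the plate median or of vehicle wells; lower values mean less growth of the strain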
Conditions: growth OD

Measured: normalized growth

CCCCN(CCCC)CCCOC(=O)c1ccc(N)cc1
inactive: S. cerevisiae deletion strains, locus YJR075W, strain HOC1, active compounds read low 0.981 | S. cerevisiae deletion strains, locus YKL009W, strain mrt4, active compounds read low 0.989 | S. cerevisiae deletion strains, locus YKL068W, active compounds read low 0.969 | S. cerevisiae deletion strains, locus YKL085W, strain MDH1 (second series), active compounds read low 0.987 | S. cerevisiae deletion strains, locus YKL085W, strain MDH1, active compounds read low 0.987 | S. cerevisiae deletion strains, locus YKL160W, strain elf1, active compounds read low 0.995 | S. cerevisiae deletion strains, locus YKL190W, strain CNB1, active compounds read low 0.988 | S. cerevisiae deletion strains, locus YKR001C, strain vps1, active compounds read low 0.98 | S. cerevisiae deletion strains, locus YKR026C, strain gcn3, active compounds read low 0.993 | S. cerevisiae deletion strains, locus YKR091W, strain srl3, active compounds read low 0.992 | S. cerevisiae deletion strains, locus YLL001W, strain dnm1, active compounds read low 0.996 | S. cerevisiae deletion strains, locus YLL026W, active compounds read low 0.995 | S. cerevisiae deletion strains, locus YLL041C, strain sdh2, active compounds read low 0.995 | S. cerevisiae deletion strains, locus YLR027C, strain aat2, active compounds read low 0.996 | S. cerevisiae deletion strains, locus YLR039C, strain RIC1, active compounds read low 0.863 | S. cerevisiae deletion strains, locus YLR058C, strain SHM2, active compounds read low 0.99 | S. cerevisiae deletion strains, locus YLR102C, strain apc9, active compounds read low 1.01 | S. cerevisiae deletion strains, locus YLR113W, strain HOG1, active compounds read low 0.986 | S. cerevisiae deletion strains, locus YLR221C, strain rsa3, active compounds read low 0.98 | S. cerevisiae deletion strains, locus YLR258W, strain gsy2, active compounds read low 0.985 | S. cerevisiae deletion strains, locus YLR262C, strain YPT6 (second series), active compounds read low 0.935 | S. cerevisiae deletion strains, locus YLR262C, strain YPT6, active compounds read low 0.876 | S. cerevisiae deletion strains, locus YLR268W, strain sec22, active compounds read low 0.92 | S. cerevisiae deletion strains, locus YLR320W, strain mms22, active compounds read low 0.993 | S. cerevisiae deletion strains, locus YLR330W, strain CHS5, active compounds read low 0.988 | S. cerevisiae deletion strains, locus YLR342W, strain FKS1 (second series), active compounds read low 1.06 | S. cerevisiae deletion strains, locus YLR342W, strain FKS1, active compounds read low 0.996 | S. cerevisiae deletion strains, locus YLR357W, strain rsc2, active compounds read low 0.99 | S. cerevisiae deletion strains, locus YLR370C, strain arc18, active compounds read low 0.995 | S. cerevisiae deletion strains, locus YLR371W, strain rom2, active compounds read low 0.992 | S. cerevisiae deletion strains, locus YLR384C, strain iki3, active compounds read low 0.995 | S. cerevisiae deletion strains, locus YLR418C, strain cdc73, active compounds read low 1.02 | S. cerevisiae deletion strains, locus YML016C, strain PPZ1, active compounds read low 0.993 | S. cerevisiae deletion strains, locus YML032C, strain rad52, active compounds read low 0.965 | S. cerevisiae deletion strains, locus YML120C, strain ndi1, active compounds read low 0.988 | S. cerevisiae deletion strains, locus YML124C, strain tub3, active compounds read low 0.997 | S. cerevisiae deletion strains, locus YMR058W, strain fet3, active compounds read low 0.999 | S. cerevisiae deletion strains, locus YMR078C, strain ctf18, active compounds read low 0.993 | S. cerevisiae deletion strains, locus YMR125W, strain sto1, active compounds read low 0.992 | S. cerevisiae deletion strains, locus YMR129W, active compounds read low 0.988 | S. cerevisiae deletion strains, locus YMR205C, strain PFK2, active compounds read low 0.991 | S. cerevisiae deletion strains, locus YMR223W, strain ubp8, active compounds read low 1.01 | S. cerevisiae deletion strains, locus YMR231W, strain pep5, active compounds read low 0.997 | S. cerevisiae deletion strains, locus YMR263W, strain SAP30, active compounds read low 0.982 | S. cerevisiae deletion strains, locus YMR307W, strain GAS1, active compounds read low 1.06 | S. cerevisiae deletion strains, locus YNL067W, strain RPL9B, active compounds read low 0.963 | S. cerevisiae deletion strains, locus YNL071W, strain lat1, active compounds read low 0.994 | S. cerevisiae deletion strains, locus YNL128W, strain TEP1, active compounds read low 0.994 | S. cerevisiae deletion strains, locus YNL153C, strain GIM3, active compounds read low 0.976 | S. cerevisiae deletion strains, locus YNL183C, strain NPR1, active compounds read low 0.921 | S. cerevisiae deletion strains, locus YNL209W, strain ssb2, active compounds read low 0.985 | S. cerevisiae deletion strains, locus YNL233W, strain BNI4, active compounds read low 0.985 | S. cerevisiae deletion strains, locus YNL248C, strain rpa49, active compounds read low 0.976 | S. cerevisiae deletion strains, locus YNL250W, strain rad50, active compounds read low 0.983 | S. cerevisiae deletion strains, locus YNL271C, strain bni1, active compounds read low 0.984 | S. cerevisiae deletion strains, locus YNL298W, strain CLA4, active compounds read low 0.978 | S. cerevisiae deletion strains, locus YNL307C, strain MCK1, active compounds read low 0.982 | S. cerevisiae deletion strains, locus YNL322C, strain KRE1 (second series), active compounds read low 0.991 | S. cerevisiae deletion strains, locus YNL322C, strain KRE1, active compounds read low 0.994 | S. cerevisiae deletion strains, locus YNR049C, strain mso1, active compounds read low 0.998 | S. cerevisiae deletion strains, locus YNR052C, strain pop2, active compounds read low 0.992 | S. cerevisiae deletion strains, locus YOL006C, strain TOP1, active compounds read low 0.938 | S. cerevisiae deletion strains, locus YOL012C, strain htz1 0.971 | S. cerevisiae deletion strains, locus YOL147C, strain pex11, active compounds read low 0.989 | S. cerevisiae deletion strains, locus YOR001W, strain rrp6, active compounds read low 0.995 | S. cerevisiae deletion strains, locus YOR061W, strain CKA2, active compounds read low 0.992 | S. cerevisiae deletion strains, locus YOR069W, strain VPS5, active compounds read low 0.995 | S. cerevisiae deletion strains, locus YOR070C, strain gyp1, active compounds read low 0.993 | S. cerevisiae deletion strains, locus YOR080W, strain dia2, active compounds read low 0.996 | S. cerevisiae deletion strains, locus YOR083W, strain WHI5, active compounds read low 0.984 | S. cerevisiae deletion strains, locus YOR106W, strain vam3, active compounds read low 0.995 | S. cerevisiae deletion strains, locus YOR136W, strain idh2, active compounds read low 0.994 | S. cerevisiae deletion strains, locus YOR144C, strain elg1, active compounds read low 0.986 | S. cerevisiae deletion strains, locus YOR184W, strain ser1, active compounds read low 0.979 | S. cerevisiae deletion strains, locus YOR231W, strain MKK1, active compounds read low 0.961 | S. cerevisiae deletion strains, locus YOR265W, strain rbl2, active compounds read low 0.998 | S. cerevisiae deletion strains, locus YOR270C, strain vph1, active compounds read low 1.01 | S. cerevisiae deletion strains, locus YOR290C, strain snf2, active compounds read low 0.986 | S. cerevisiae deletion strains, locus YOR316C, strain cot1, active compounds read low 0.978 | S. cerevisiae deletion strains, locus YPL051W, strain arl3, active compounds read low 0.995 | S. cerevisiae deletion strains, locus YPL055C, strain LGE1, active compounds read low 0.986 | S. cerevisiae deletion strains, locus YPL078C, strain atp4, active compounds read low 0.988 | S. cerevisiae deletion strains, locus YPL106C, strain sse1, active compounds read low 0.977 | S. cerevisiae deletion strains, locus YPL240C, strain hsp82, active compounds read low 0.997 | S. cerevisiae deletion strains, locus YPL241C, strain CIN2, active compounds read low 1 | S. cerevisiae deletion strains, locus YPL256C, strain CLN2, active compounds read low 0.937 | S. cerevisiae deletion strains, locus YPR119W, strain clb2, active compounds read low 0.969 | S. cerevisiae deletion strains, locus YPR141C, strain kar3, active compounds read low 0.987 | S. cerevisiae deletion strains, locus YPR163C, strain tif3, active compounds read low 0.973 | S. cerevisiae deletion strains, locus YPR167C, strain met16, active compounds read low 0.978 | S. cerevisiae deletion strains, strain wtn01, active compounds read low 0.97 | S. cerevisiae strains, strain wild type, active compounds read low 1

— PubChem BioAssay AID1159580 (chemical genetic matrix, 2015)
